MITF inh = MITF inhibitors, primary screen, biochemical, AlphaScreen, human; AlphaScreen MITF homodimerization, bead proximity signal; inhibition, % at 2.6 µM; 650,000 compounds, 0.91% hits; AID 1259374, 2018; in the data active = inhibition above about 50%
Target sequence (O75030 whole entry, looked up): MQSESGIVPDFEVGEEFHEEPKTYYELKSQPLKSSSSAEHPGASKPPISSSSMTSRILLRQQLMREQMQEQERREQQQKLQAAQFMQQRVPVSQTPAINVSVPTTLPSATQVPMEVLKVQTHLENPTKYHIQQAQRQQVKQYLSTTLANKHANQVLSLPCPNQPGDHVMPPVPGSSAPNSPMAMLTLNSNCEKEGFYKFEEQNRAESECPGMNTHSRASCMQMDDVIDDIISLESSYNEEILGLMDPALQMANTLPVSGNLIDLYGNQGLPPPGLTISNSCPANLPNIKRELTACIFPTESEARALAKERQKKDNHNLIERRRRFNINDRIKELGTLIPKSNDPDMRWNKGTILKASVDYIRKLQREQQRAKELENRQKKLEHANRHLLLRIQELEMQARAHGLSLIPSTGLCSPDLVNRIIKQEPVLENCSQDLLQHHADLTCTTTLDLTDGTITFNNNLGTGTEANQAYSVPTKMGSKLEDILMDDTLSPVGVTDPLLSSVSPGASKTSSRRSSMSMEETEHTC
GPR151 activ = activators of human GPR151, primary screen, cell-based, PathHunter beta-arrestin, luminescence; G-protein coupled receptor 151 (Homo sapiens), Q8TDV0; PathHunter beta-arrestin GPR151 cells; activation, % at 11.2 µM; 650,000 compounds, 1% hits; AID 1508602, 2020; in the data active = activation above about 4.9%
FBW7 act = FBW7 E3 ligase activators, primary screen, biochemical, AlphaScreen, human; F-box/WD repeat-containing protein 7 (Homo sapiens), Q969H0; AlphaScreen FBW7–phospho-cyclin E peptide binding, activator screen; normalized activity (activation), % at 26.1 µM; 650,000 compounds, 0.13% hits; AID 1259310, 2017; in the data active = normalized activity above about 1.9%;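 also: purified mutant Fbw7 with reduced substrate affinity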
TEAD-YAP inh = TEAD-YAP interaction inhibition, primary screen, TEAD-YAP interaction inhibitor project, luminescence, HEK-TIYL cells | TEAD-Gal4/YAP UAS-luciferase luminescence | inhibition, % at 9.12 µM | 640,000 compounds, 1.4% hits | AID 1259422, 2018; in the data active = inhibition above about 32%
Numbers stand for hits; i = inactive; nt = no result shown. Most compounds without a hit are left out; they make up all but 3.4% or so of the library.

SMILES | MITF inh | GPR151 activ | FBW7 act | TEAD-YAP inh
O=C(Nc1nc2ccc(-c3cn[nH]c3)cc2s1)C1CNCC1c1ccccc1 (stereo not drawn) | i | i | i | 54
C=CCc1ccccc1OCC(O)Cn1c(C)nc2ccccc21 (stereo not drawn) | i | i | i | 40
CCOC(=O)c1c(NC(=S)NC(=O)c2cccs2)sc(C)c1C | i | i | i | i
Cc1ccccc1-c1noc(-c2c(-c3ccccc3Cl)noc2C)n1 | i | i | i | i
Cc1ccc2ccc(C(Nc3ccccn3)c3ccccn3)c(O)c2n1 (stereo not drawn) | i | i | i | 39
CCN(CC)C(=O)C1=C(C)NC(=S)NC1c1ccc(OC)c2ccccc12 (stereo not drawn) | i | i | i | i
Cc1c(Cl)cccc1NC(=O)c1ccccc1C(=O)O | i | i | i | i
CNC(=O)/C(C#N)=C/c1c(Oc2cc(C)cc(C)c2)nc2ccccn2c1=O | i | i | i | 32.1
CN(C)N1C(N)=C(C#N)C(c2ccccc2Cl)C2=C1CCCC2=O (stereo not drawn) | i | i | i | i
Cc1c(Cl)ccc2c1=NC(=O)C=2c1sc(=Nc2ccccc2)n(-c2ccccc2)c1O | i | i | i | i
Cc1ccc(CNc2nc3ccccc3s2)s1 | i | i | i | 66
CCOc1cc(N2CCOCC2)c(OCC)cc1NS(=O)(=O)c1ccc(F)c(F)c1 | i | i | i | 35
CCCCN(C)c1nnc(NC(=O)Nc2ccccc2C(F)(F)F)s1 | i | i | i | i
CCOc1ccc(-c2cc(=O)c3ccccc3o2)cc1 | i | i | i | i
c1ccc(CN2CCC(Nc3nc(N4CCOCC4)nc4c3ncn4-c3ccsc3)CC2)cc1 | i | i | i | 44.5
CC(=O)OC(C)(C#CCN1CCCCC1)C(C)C (stereo not drawn) | i | i | i | i
CC(=NCc1ccccc1)c1c(O)[nH]c2ccccc12 | i | i | i | i
C[C@@H]1O[C@@H](OC[C@H]2OC(Oc3c(-c4ccc(O)c(O)c4)oc4cc(O)cc(O)c4c3=O)[C@H](O)[C@@H](O)[C@@H]2O)[C@H](O)[C@H](O)[C@H]1O (stereo partly drawn) | 82 | i | i | i
COc1ccc(-c2cnnc(N/N=C/c3ccc(O)c(OC)c3)n2)cc1 | i | i | i | 36
O=C(CCCN1C(=O)c2cccc3cccc(c23)C1=O)Nc1ccc(OC(F)F)cc1 | i | i | i | i
COc1ccc(/C(O)=C/C(=O)C(=O)O)cc1 | i | i | i | i
O=C(NC1CCCCCC1)c1cccc2[nH]ncc12 | i | i | i | 84
COc1ccc(-c2cc(C(=O)Nc3cccc(O)c3)no2)cc1 | i | i | i | 90
Cn1cc(C2CC(=O)N(c3ccc(Br)cc3)C2=O)c2ccccc21 (stereo not drawn) | i | i | i | i
O=C(Cc1ccc2c(c1)OCO2)Nc1cc(Nc2ccccc2-c2nn[nH]n2)c(F)cn1 | i | i | i | i
SMILES | MITF inh | GPR151 activ | FBW7 act | TEAD-YAP inh
NC(=O)c1c(NC(=O)c2cc3ccccc3o2)sc2c1CCCCC2 | i | i | i | 42
CCOC(=O)c1sc2nc(SCC(=O)c3ccc(Cl)cc3)n(CCc3ccccc3)c(=O)c2c1C | i | i | i | i
COc1ccc(-n2ncc3c(N4CCCCC4)ncnc32)cc1 | i | i | i | 91
COc1cc(NC(=O)c2cccc(-c3ccc(N4CCOCC4)nc3)n2)cc(OC)c1OC | i | i | i | 34
Cc1csc(NC(=O)C(CCS(C)(=O)=O)N2Cc3ccccc3C2=O)n1 (stereo not drawn) | i | i | i | i
COc1ccc(NC(=O)COc2ccc(/C=N/n3c(C)nnc3C)cc2OC)cc1 | i | i | i | i
COc1cc(Nc2nccc(Nc3ccc(N4CCOCC4)cc3)n2)cc(OC)c1OC | i | i | i | 43.7
Oc1ccc(CNc2ccc(Cl)cc2)c2cccnc12 | i | i | i | i
CCCCCSc1nnc2c(n1)OC(c1ccccc1OC)Nc1ccccc1-2 (stereo not drawn) | i | i | i | i
CCOc1ccc(/C=C2\Oc3c(ccc(O)c3CN3CCN(CCO)CC3)C2=O)cc1 | i | i | i | i
CCCCCCOc1ccc(C(=O)Oc2ccc3c(C)cc(=O)oc3c2)cc1 | i | i | i | i
COCCN=C1NN=C(c2ccc(C)cc2)CS1 | i | i | i | i
O=C1NC(c2cc3c(cc2Cl)OCO3)Nc2ccccc21 (stereo not drawn) | i | i | i | 51
COc1cc(CNc2nccn3c(-c4cccs4)cnc23)cc(OC)c1OC | i | i | i | i
CCCCCN1C=CC(=C2C(=O)c3ccccc3C2=O)C=C1 | i | i | i | 95.2
O=C(O)CCCCCN1C(=O)/C(=C\c2ccco2)SC1=S | i | i | i | 37
Cc1cccn2c(=O)c3cc(C#N)c(=O)n(-c4ccc(Br)cc4)c3nc12 | i | i | i | i
COc1cc(/C=C(/C#N)C(=O)Nc2ccc(O)cc2)ccc1O | i | i | i | 47
COc1ccc(/C=C/C(=O)c2c(O)c3ccccc3oc2=O)c(OC)c1 | i | i | i | i
COc1ccc(/C=C/C(=O)N2CCN(c3ccc(Cl)cc3)CC2)cc1 | i | i | i | i
COCCCn1c(=O)[nH]c2ncc(-c3ccccc3)nc21 | i | i | i | i
Cc1ccc(CN(C)S(=O)(=O)c2ccc3ccccc3c2)cc1 | i | i | i | i
Oc1ccc(C2=Nn3c(nnc3-c3cccc(F)c3)SC2)cc1O | i | i | i | 61
COC(=O)c1ccc(OC(=O)CSc2ccccc2[N+](=O)[O-])cc1 | i | i | i | i
N#Cc1c(N)nc2sc(C(N)=O)c(N)c2c1-c1cccs1 | i | i | i | 42.1
SMILES | MITF inh | GPR151 activ | FBW7 act | TEAD-YAP inh
c1ccc(Nc2nc(Nc3ccc(N4CCOCC4)cc3)nc3c2ncn3-c2ccsc2)cc1 | i | i | i | i
Cc1csc(NC(=O)CCc2c(C)nc3cc(-c4ccccc4)nn3c2C)n1 | i | i | i | 37.5
COc1ccc(C(=O)Nn2c(SCC(=O)c3ccccc3)nc3ccccc3c2=O)cc1 | i | i | i | 69.9
CCOC(=O)C(C)N1C(=O)S/C(=C/c2cc(C)n(-c3ccccn3)c2C)C1=O (stereo not drawn) | i | i | i | i
COc1cccc(C2=NC(C(C)C)NC(c3cc(Br)ccc3O)C2)c1 (stereo not drawn) | i | i | i | 35
Cc1ccc(O)c(N=Nc2ccc(S(=O)(=O)O)cc2)c1 | i | i | i | i
Cc1ccc([N+](=O)[O-])cc1-c1ccc(/C=C2/C(=O)NC(=O)N(Cc3ccco3)C2=O)o1 | i | i | i | i
COc1ccc(-c2nc(CSCC(=O)O)c(C)o2)cc1 | i | i | i | 82
Oc1ccc(O)c(Cc2nc3ccccc3s2)c1 | i | i | i | 52.9

Screening results from PubChem BioAssay.
